# PubChem BioAssay (Tox21)
# Records with an inconclusive call do not appear. Entries that show only a call come without a potency. Activity calls are given as the source filed them. Calls come from the whole dose curve; as a rule, active = well fitted activation curve with a large enough effect in the repeat runs; inconclusive = weak or mixed curves; inactive = flat fitted curve, though single readings scatter.
# Assay: A CellTox Green Cytotoxicity Assay to monitor cytotoxicity in HEK293 cells - 40 hour (AID 1224871); note: nearly all actives have a fitted effect of over 45% in size
# Conditions: CellTox Green fluorescence; series mostly up to 76.8 µM
# Description: National Center for Advancing Translational Sciences [NCATS]
# NIH Chemical Genomics Center [NCGC]
# U.S. Environmental Protection Agency [EPA]
# National Institutes of Environmental Health Sciences [NIEHS]
# National Toxicology Program [NTP]
# Cell-based models are critical for drug discovery. Determining the natural cytotoxic effects resulting from test compounds is an essential research activity. A CellTox Green Cytotoxicity Assay to monitor cytotoxicity in real time of continues cell culture during 40 hours of the compound treatment was used to screen Tox21 10K library compounds in Hek293 cells. CellTox Green Cytotoxicity Assay is a nonlytic, homogeneous, biofluorescent method to measure cytotoxicity in cell culture after experimental manipulation. The assay system uses a proprietary asymmetric cyanine dye that is excluded from viable cells but preferentially stains the dead cell's DNA. […] Viable cells produce no appreciable increases in fluorescence. Therefore, the fluorescence signal produced by the binding interaction with dead cell DNA is proportional to cytotoxicity.
# The mixture of Hek293 cell suspension and reagents were dispensed at 600cells/6 ul/well in 1536-well tissue culture treated black solid bottom plates using a Multidrop dispenser. After the assay plates were incubated at a 37 C/5% CO2 incubator for 5 hours, 23 nL of compounds dissolved in DMSO, positive and negative controls was transferred to the assay plate by a pintool work station. The plates were incubated at 37 C for 40 hours. The fluorescence intensity were measured at 0h, 8h, 16h, 24h, 32h and 40h time points using ViewLux plate reader during compound treatment.
row,Compound,Potency
1,CCOP(=S)(OCC)SCSc1ccc(Cl)cc1,inactive
2,Cc1ncc(CNC(=O)N(CCCl)N=O)c(N)n1,inactive
3,Nc1cc(Cl)ccc1O,inactive
4,N#CCCC#N,inactive
5,CCN(Cc1ccc(Cl)nc1)/C(=C/[N+](=O)[O-])NC,inactive
6,O=C(CCCN1CCC(n2c(=O)[nH]c3ccccc32)CC1)c1ccc(F)cc1,inactive
7,CC(C)NCC(O)c1ccc(N)c(C#N)c1 (stereo not given),inactive
8,ClC(Cl)C(Cl)Cl,inactive
9,ClC(Br)Br,inactive
10,CC(=O)[C@H]1CC[C@H]2[C@@H]3CC[C@H]4C[C@H](O)CC[C@]4(C)[C@H]3C(=O)C[C@]12C,inactive
11,CCS(=O)(=O)CCSP(=O)(OC)OC,inactive
12,C1CCC(C2CCCCC2)CC1,inactive
13,CNC(=O)Oc1cccc(C(C)C)c1,inactive
14,Nc1n[nH]c(N)n1,inactive
15,CCC(C)n1c(=O)[nH]c(C)c(Br)c1=O (stereo not given),inactive
16,CC(C)[N+](=O)[O-],inactive
17,Nc1ccccc1Cl,inactive
18,CCCCOC(=O)c1ccccc1C(=O)O,inactive
19,C[N+](C)=CCl,inactive
20,C[N+](=O)[O-],inactive

row,Compound,Potency
1,CCC(Cl)[N+](=O)[O-] (stereo not given),inactive
2,O=[N+]([O-])c1ccc2c3c(cccc13)CC2,inactive
3,CC1(C)CON(Cc2ccccc2Cl)C1=O,inactive
4,C[C@]12CC[C@H]3[C@@H](CC=C4C[C@@H](O)CC[C@@]43C)[C@@H]1CC[C@@H]2O,inactive
5,CCCCP(CCCC)CCCC,inactive
6,O=[N+]([O-])c1cccc2c([N+](=O)[O-])cccc12,inactive
7,CC(COc1ccc(Oc2ccccc2)cc1)Oc1ccccn1 (stereo not given),inactive
8,O=C(NCO)NCO,inactive
9,CCNc1nc(NC(C)C)nc(OC)n1,inactive
10,CCOP(=S)(OCC)Oc1nc(Cl)n(C(C)C)n1,inactive
11,CC(C1CC1)C(O)(Cn1cncn1)c1ccc(Cl)cc1 (stereo not given),inactive
12,CN(C)CCc1ccc(O)cc1,inactive
13,CCC/C(=N\OCC)C1=C(O)CC(CC(C)SCC)CC1=O (stereo not given),inactive
14,CCCCOP(=O)(O)OCCCC,inactive
15,CC(C(=O)c1ccccc1)N(C)C (stereo not given),inactive
16,CN1C[C@@H](NS(=O)(=O)N(C)C)C[C@@H]2c3cccc4c3c(cn4C)C[C@H]21,inactive
17,NC(=O)O,inactive
18,CCOc1nc(C(Cl)(Cl)Cl)ns1,inactive
19,CCC(C)(C)c1cc(-n2nc3ccccc3n2)c(O)c(C(C)(C)CC)c1,inactive
20,NC1=NC(=O)C(c2ccccc2)O1 (stereo not given),inactive
